Screening results deposited in PubChem BioAssay by several laboratories.
MPTP inh – permeability transition pore inhibition; isolated mouse mitochondria, Ca2+ swelling absorbance, 30 min; inhibition, % at 10 µM; 1.4% of 360,000 active;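 active means inhibition of 50% or more, scaled per plate between neutral and stimulator controls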;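 further: 0% = DMSO wells given calcium and 100% = 1 mM EGTA wells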
Myeloid diff MLP – promotes myeloid progenitor differentiation; ER-HoxA9 myeloid progenitors, lysozyme-GFP differentiation, flow cytometry; calls only at 10 µM; 1% of 360,000 active;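 active means normalized GFP-positive differentiation at or above the plate's own cutoff, the solvent-only control mean plus 3 SD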;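 further: cells exposed to compound for four days before flow analysis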
NR3A LBD binder – modulators (binders) of human NR3A ligand-binding domain; NR3A LBD differential scanning fluorimetry, Tm shift; 0% = protein alone, 100% = glycine-bound protein; Tm shift relative to glycine control, % at 25 µM; 2.5% of 340,000 active;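 active means melting temperature shift of at least 10% of the positive control shift, at one fixed dose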
FAS TE block – inhibitors of human fatty acid synthase thioesterase domain; recombinant FAS-TE, OMFH fluorogenic substrate, fluorescence endpoint; inhibition, % at 15 µM; 0.67% of 360,000 active;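 active means compounds whose normalised, plate-corrected inhibition of enzyme fluorescence in the single-dose primary screen is 50% or more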;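 further: 0% = DMSO with enzyme and 100% = substrate without enzyme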
rCAG RNA binder – binds r(CAG) RNA repeats; r(CAG) RNA repeat, TO-PRO-1 dye displacement fluorescence; inhibition, % at 3 µM; 1.3% of 370,000 active; AID 651821;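 active means inhibition above the plate cutoff, the mean of all test compounds on that plate plus 3 SD, cut at about 35% in these data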;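 further: 0% = DMSO alone and 100% = 100 µM mitoxantrone as full dye displacement; higher means more dye released from RNA so lower well fluorescence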
MPTP counter – membrane potential counter-screen of mitochondrial pore inhibitors; shares compounds with MPTP inh; isolated mitochondria, Rhodamine 123 fluorescence; inhibition, % at 10 µM; 78% of 5,000 active; AID 624504; in the data active means inhibition above about 22%;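 further: 0% = DMSO vehicle and 100% = positive control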
MPTP abs DR – dose response confirmation of mitochondrial permeability transition pore inhibitors | shares compounds with MPTP inh | isolated mitochondria swelling, absorbance | IC50, µM | 58% of 780 active; in the data active means IC50 below about 20 µM
MPTP counter DR – active in counter-screen for permeability transition pore inhibitors. IC50, µM. isolated mitochondria counterscreen, fluorescence read-out. 49% of 780 active. shares compounds with MPTP inh; in the data active means IC50 below about 80 µM
* = called active by the depositor; i = inactive; ? = inconclusive; . = not tested or not shown. The list is not random: actives were taken first. Their share in the collection is about 5.7%.

SMILES | MPTP inh | Myeloid diff MLP | NR3A LBD binder | FAS TE block | rCAG RNA binder | MPTP counter | others
CCc1ccccc1NC(=O)Nc1cccc(F)c1 | 76* | i | -6 | 3 | 1 | 81*
CCOC(=O)Nc1ccc2c(c1)[C@]1(CC(=O)N(CC(C)C)C1c1ccccc1)C(=O)N2C (stereo partly drawn) | . | . | . | . | -2 | .
Cc1ccc(Nc2nc(N)nc(-c3oc4ccccc4c3C)n2)cc1 | 6 | ? | 3 | 12 | . | .
COc1ccc(C)cc1NCc1cc(=O)oc2cc(-c3ccccc3)c(O)cc12 | 94* | i | 20* | -2 | 13 | 57*
CC[C@]12c3[nH]c4ccccc4c3CCN1C(=O)C(CC(=O)NCCCN(C)C)C[C@@H]2C(=O)N1CCN(C(=O)C2CC2)CC1 (stereo partly drawn) | 1 | i | 1 | -5 | 1 | .
c1ccc(Nc2ncnc3c2oc2ccccc23)cc1 | -4 | i | -8 | -5 | 1 | .
CC(C)(C)c1ccc(C(=O)Nc2cccc3c(=O)[nH][nH]c(=O)c23)cc1 | 0 | i | -11 | 2 | 8 | .
CCn1c(COc2ccc(C)cc2)nnc1SCC(=O)Nc1ccccc1-c1ccccc1 | . | . | . | . | 4 | .
CCN(CC)C1=NC=CC(c2ccccc2)=CC1C (stereo not drawn) | 1 | i | -6 | -10 | -7 | .
Cc1csc2ncnc(N3CCN(S(=O)(=O)c4cccc(C(F)(F)F)c4)CC3)c12 | 97* | ? | -6 | 30 | -3 | 93*
Cc1nonc1NC(=O)CSc1nc(CCC2CCCC2)nc2ccccc12 | 66* | i | 0 | 32 | 1 | 82*
c1ccc(COc2cccc(-c3cc4nc(NCCc5ccncc5)ccn4n3)c2)cc1 | 0 | i | . | 22 | 8 | .
CCOC(=O)c1[nH]c2cc3c(cc2c1NC(=O)CN1CCCC1)OCO3 | 2 | i | 2 | -4 | -4 | .
CCc1ccc(C2C(C#N)=C(N)SC(N)=C2C#N)s1 | 77* | i | -3 | -67 | . | 56*
CCCCc1ccc(NC(=S)NCc2cccs2)cc1 | 84* | i | 11* | 22 | 1 | 80*
O=C(NC1CCCC1)[C@@H]1CCCN1C(=O)[C@@H](NS(=O)(=O)c1ccc(F)cc1F)c1ccccc1 | . | . | . | . | 2 | .
Cc1ccc2nc(/C(C#N)=C\c3ccc(N4CCCCC4)c([N+](=O)[O-])c3)[nH]c2c1 | 56* | ? | -1 | 13 | 10 | 64*
COc1cc([N+](=O)[O-])cc(/C=N/NC(=O)c2ccc(NC(=O)c3ccc(C)cc3)cc2)c1O | 112* | . | 21* | 11 | 6 | 1
COc1cc(CNn2nnnc2N)cc(Br)c1OCc1c(Cl)cccc1Cl | 52* | i | -10 | 5 | 3 | 30*
Cc1ccc(Cc2c(-c3cccc(Br)c3)nc3c(C)cc(Br)cn23)cc1 | 3 | i | . | 24 | 25 | .
CC1CCCCC1NC(=O)CN1C(=O)COc2ccccc21 (stereo not drawn) | -1 | i | -1 | -4 | 0 | .
CCOC(=O)C1CCN(C(=O)Nc2cc(Cl)cc(Cl)c2)CC1 | 78* | i | 0 | 14 | -4 | 92*
Cc1ccc(C)c(OCCC(=O)OCC(=O)Nc2ccc(Cl)cn2)c1 | 0 | i | 1 | 14 | 2 | .
CCCCC(CC)Cn1c(O)c(/C=C2\C=NN=C2c2ccccc2)sc1=S (stereo not drawn) | 55* | i | 21* | -35 | 9 | -2 | MPTP abs DR=16*;MPTP counter DR=>80
Cc1cc(S(=O)(=O)NCc2ccncc2)c(C)cc1Br | 60* | i | -2 | 5 | -2 | 88*
O=C(CN1CCCC1)N1c2ccccc2Sc2ccc(C(F)(F)F)cc21 | 4 | i | -7 | 3 | -7 | .
O=c1cc(-c2ccccc2Cl)oc2c(NS(=O)(=O)c3cc(Cl)cc(Cl)c3O)ccc(O)c12 | 70* | i | 5 | 68* | . | 6
